Results filed as inconclusive are left out. Entries that show only a call come without a potency. Calls of active or inactive are those of the source. Calls come from the whole dose curve; as a rule, active = well fitted cell-killing curve with a large enough effect; inconclusive = small, poorly fitted or top-dose-only effect; inactive = flat fitted curve, though single readings scatter.
assay: Cell Viability - LYMP2-019 (AID 973); settings: LYMP2-019 lymphoblastoid cell line viability; series mostly up to 92.2 µM; note: nearly all actives have a fitted effect of over 55% in size
Outline: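 Human lymphoblastoid LYMP2-019 cells (2500/well) preincubated 5 h at 37 C, then treated 24 h at 37 C in complete medium. Viability by CellTiter-Glo ATP luminescence after 30 min at room temperature; AC50 from Hill fits.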
Potency is the fitted concentration of half-maximal effect.

Compound	Potency
CCOCCOC(C)=O	inactive
COc1ccc(C(c2ccc(OC)cc2)C(Cl)(Cl)Cl)cc1	inactive
O=C(O)C(Cl)Cl	inactive
O=C(O)COc1ccccc1	inactive
O=[N+]([O-])c1c2ccccc2cc2ccccc12	inactive
CC(C)(O)C(=O)Nc1ccc([N+](=O)[O-])c(C(F)(F)F)c1	inactive
CN(C)NC(=O)CCC(=O)O	inactive
CCCCCCCCc1ccc(O)cc1	inactive
O=[N+]([O-])c1cc([N+](=O)[O-])c2ccccc2c1	inactive
CN(C)[C@@H]1C(=O)C(C(N)=O)=C(O)[C@@]2(O)C(=O)C3=C(O)c4c(O)cccc4[C@@](C)(O)[C@H]3[C@H](O)[C@@H]12	inactive
CC(=O)[O][Hg][c]1ccccc1	794 nM (active)
O=S(=O)(c1ccc(Cl)cc1)c1ccc(Cl)cc1	inactive
CCCCOC(=O)c1ccccc1C(=O)OCc1ccccc1	inactive
O=[N+]([O-])c1c(Cl)c(Cl)cc(Cl)c1Cl	inactive
COC(C)(C)CCCC(C)C/C=C/C(C)=C/C(=O)OC(C)C (stereo unspecified)	inactive
Nc1ccc(Sc2ccc(N)cc2)cc1	inactive
Nc1ccc(Cl)cc1N	inactive
C=CC(=O)NCNC(=O)C=C	inactive
Cc1cc(O)ccc1Cl	inactive
C1CCC(NC2CCCCC2)CC1	inactive
CCCCC(CC)COC(=O)c1ccccc1C(=O)OCC(CC)CCCC (stereo unspecified)	inactive
Nc1ccc([N+](=O)[O-])cc1	inactive
c1cc2ccc3cccc4ccc(c1)c2c34	inactive
OCCCBr	inactive
Nc1ccc(Cl)cc1	inactive
CCOP(=O)(NC(C)C)Oc1ccc(SC)c(C)c1 (stereo unspecified)	inactive
